This passage reports outcome results from PubChem BioAssay AID1117290 (Broad Institute, 2014).

Entries with a potency or affinity are not part of this list. Calls of active or inactive are those of the source.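 The calls were made as follows: active = every replicate test called active, each showing a drop in signal with a fitted potency within twice the top tested dose; inconclusive = tests disagree, or fits are weak, flat midrange or poor; inactive = every test flat, rising or fitted past the limit.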

This assay can be described thus: A549 cell cytotoxicity, dose response, cytotoxicity control, CellTiter-Glo luminescence, dry powder, set 18 (AID 1117290). The note with it: A549 viability, CellTiter-Glo ATP luminescence, 72 h; series mostly up to 26 µM. On the technique in general: ATP-based viability assays read luminescence as a measure of living cells.
As for `NC(=NCCc1c[nH]c2ccccc12)NS(=O)(=O)c1cc(F)ccc1F`, the compound was classed as inactive.

For the compound `CC(=O)N1CCN(C(=O)C2(NC(=O)Nc3ccc(F)cc3)CCCCC2)CC1`, the compound was called inactive.

In the case of `Cc1ccccc1S(=O)(=O)Nc1cc(C(F)(F)F)ccc1N1CCCCC1`, the call was inactive.

In the case of `CC(=O)N1CCN(C(=O)C2(NC(=O)Nc3cccc(F)c3)CCCCC2)CC1`, the compound was called inactive.

Turning to `CC(=O)N1CCN(C(=O)C2CCCN2C(=O)Nc2ccc(C)cc2)CC1` (stereo not given), the compound was called inactive.

As to `COc1ccc(C(=O)O)cc1S(=O)(=O)Nc1cc(C(F)(F)F)ccc1N(C)C`, the outcome was inactive.

In the case of `CC(=O)N1CCN(C(=O)C2(NC(=O)Nc3ccccc3C(F)(F)F)CCCCC2)CC1`, the compound was called inactive.

On to `CC(=O)N1CCN(C(=O)C2(NC(=O)Nc3ccc(C)cc3)CC2)CC1`, for which the compound was called inactive.

Take `CC(=O)N1CCN(C(=O)C2(NC(=O)Nc3cccc(C(F)(F)F)c3)CCCCC2)CC1`: the result was inactive.

For `CC(=O)N1CCN(C(=O)C(C)(C)NC(=O)Nc2ccc(C)cc2)CC1`, the compound was called inactive.
